Data on 37 compounds can be found in PubChem BioAssay (EPA / NIEHS).

“And” between values parts separate entries of the source, which are not always exact repeats. Equal entries are not always repeated. Records with an inconclusive call do not appear. The source holds several records for some structures; these can differ, active in one and inactive in another. The source made the active and inactive calls. How the source made its calls: active means hit-call score of the fitted dose curve at least 0.9, where 1 is the maximum; inconclusive means response in the unintended direction; inactive means score below 0.9.

A short description of the assay: TOX21_p53_BLA_p5_viability: Viability Assessment in the Tox21 HCT-116 p53 Agonism Beta-lactamase Assay, Phase 5 (AID 2283600). From the text: TOX21_p53_BLA_p5 is a cell-based, single-readout assay that uses HCT116, a human intestinal cell line, […] in a 1536-well plate.TOX21_p53_BLA_p5_viability is an assay readout measuring cellular ATP content and detected with CellTiter-Glo Luciferase-coupled ATP quantitation.TOX21_p53_BLA_p5_viability used a type of viability reporter where loss-of-signal activity can be used to understand changes in the cell viability. Furthermore, this assay endpoint can be referred to as a secondary readout, because this assay has produced multiple assay endpoints where this one serves a viability function. To generalize the intended target to other relatable targets, this assay endpoint is annotated to the cell cycle intended target family, where the subfamily is cytotoxicity.
Thawing Method: Place 14 mL of pre-warmed thaw medium into a 15 mL of conical tub. Remove the vial of cells to be thawed from liquid nitrogen and thaw rapidly by placing at 37C in a water bath with gentle agitation for 1-2 minutes. Decontaminate the vial by wiping with 70% ethanol before opening in a biological safety cabinet. Transfer the vial contents drop-wise into 14 mL of thaw medium in a sterile 15-mL conical tub. Centrifuge cells at 900 rpm for 4 minutes and resuspend in thaw medium. Transfer contents to the T75 tissue culture flask containing Thaw Medium and place flask in a humidified 37C/5% CO2 incubator. Switch to growth medium at first passage.Propagation Method: Aspirate medium, rinse once in DPBS, add 0.25% Trypsin/EDTA and swirl to coat the cell evenly. Add an equal volume of Growth Medium to inactivate Trypsin after 2-3 minutes incubation at 37C. Centrifuge cells at 900 rpm for 4 minutes and resuspend in growth medium. Cell should be passage or fed at least twice a week.Assay Protocol: Harvest cells from culture in growth medium and resuspend in assay medium. 2.2 Dispense 4000 cells/5 uL/well into 1536-well black/clear bottom plates using a Multidrop dispenser. After the cells were incubated at 37C for 5 hours, 23 nL of compounds dissolved in DMSO were transferred to the assay plate by a PinTool resulting in a 217-fold dilution. Incubate the plates for 16 hours at 37C, 5% CO2. Add 1 uL of 6X LiveBLAzer FRET B/G (CCF4-AM) Substrate Mixture to each well using a BioRAPTR dispenser and incubate the plates at room temperature for 2 hours. Measure fluorescence intensity at 460 and 530 nm emission and 405 nm excitation by an Envision detector. Data is expressed as the ratio of 460nm/530nm emissions. Add 4 uL of Cell-titer Glo to each well using BioRAPTR and incubate the plates at room temperature for […]. For cell viability readout that measures cytotoxicity, 4 ul/well of CellTiter-Glo reagent was added into the assay plates using a Flying Reagent Dispenser. After 30 min incubation at room temperature, the luminescence intensity in the plates was measured using a ViewLux plate reader.
For the compound `CCCCCCCCCCCCCCCC[n+]1ccccc1`, the AC50 is 62.7 µM (active) and 84.3 µM (active) and 80.2 µM (active); the compound was classed as inactive. With `COc1ccc(C=O)cc1OC`, the compound was called inactive. Turning to `C=C(C)C#N`, the result was inactive. As to `CCC(=O)c1ccccc1`, the outcome was inactive.

Consider `CCC[CH2][Sn]([CH2]CCC)([CH2]CCC)[O]C(=O)c1ccccc1`, for which the AC50 is 1.77 µM (active). With `O=C1C(Cl)=C(Cl)C(=O)c2ccccc21`, the AC50 is 57.7 µM (active) and the compound was called inactive. The like results for `C[C@H]1O[C@@H](O[C@H]2[C@@H](O)C[C@H](O[C@H]3[C@@H](O)C[C@H](O[C@H]4CC[C@@]5(C)[C@H](CC[C@@H]6[C@@H]5CC[C@]5(C)[C@@H](C7=CC(=O)OC7)CC[C@]65O)C4)O[C@@H]3C)O[C@@H]2C)C[C@H](O)[C@@H]1O` were, in that order, 0.028 µM (active) and “inactive”.

Turning to `CCNc1nc(NC(C)(C)C)nc(SC)n1`, the result was inactive.

As to `CN(C)P(=O)(N(C)C)N(C)C`, the compound was called inactive. With `O=C(OC1CCCCC1)c1ccccc1C(=O)OC1CCCCC1`, the compound was classed as inactive. `CCCCCCCCCl`: the compound was classed as inactive.

In the case of `COP(=S)(OC)Oc1ccc(Sc2ccc(OP(=S)(OC)OC)cc2)cc1`, the compound was classed as inactive.

Turning to `COC(=O)c1sccc1S(=O)(=O)NC(=O)Nc1nc(C)nc(OC)n1`, the outcome was inactive. As to `CC(=O)[O][Hg][c]1ccccc1`, the concentration at half-maximal activity (AC50) is 1.5 µM (active) and 1.56 µM (active) and 2.25 µM (active).

On to `CC(C)C1CCC(Cc2ccc(Cl)cc2)C1(O)Cn1cncn1` (stereo not given), for which the AC50 is 71.1 µM (active). For the compound `COc1ccc(C(O)(c2cncnc2)C2CC2)cc1` (stereo not given), the result was inactive. Consider `CC(C)c1cccc(C(C)C)c1O`, for which the outcome was inactive. As for `COP(=O)(OC)OC`, the call was inactive. `COc1cc(OC)nc(NC(=O)NS(=O)(=O)c2ncccc2C(=O)N(C)C)n1`: the compound was classed as inactive.

Regarding `C=CC(=O)OCCCCCC(C)C`, the call was inactive. Same read-out and setting: for `O=C(CCl)CCl` the value was “inactive”. For the compound `Nc1ncc([N+](=O)[O-])s1`, the result was inactive. The same measure, in the same setting: for `Clc1ccc(C2(Cn3cncn3)CC(Br)CO2)c(Cl)c1` (stereo not given) the value was “inactive”; for `BrCCBr`, “inactive”; for `O=C(O)C(Cl)(Cl)Cl`, “inactive”.

In the case of `CCN1CCC2(CC1)COc1cc3c(cc12)N(C(=O)c1ccc(-c2ccc(-c4nnc(C)o4)cc2C)cc1)CC3`, the AC50 was 64.2 µM (active). `COP(=S)(OC)Oc1ccc(S(=O)(=O)N(C)C)cc1`: the compound was classed as inactive. Turning to `O=C/C=C/c1ccccc1`, the result was inactive. As to `C=CC#N`, the result was inactive. For `Oc1ccc(-c2ccccc2)cc1`, the result was inactive. As for `ClCc1ccccn1`, the outcome was inactive. On the same count and under the same terms, the result for `CC12CC1(C)C(=O)N(c1cc(Cl)cc(Cl)c1)C2=O` (stereo not given) reads “inactive”; that for `CCOC(=O)/C=C(C)/C=C/C[C@@H](C)CCCC(C)C`, “inactive”.

As to `CC(Br)C(=O)O` (stereo not given), the outcome was inactive.

Turning to `COP(=S)(OC)Oc1cc(Cl)c(Cl)cc1Cl`, the result was inactive. The same measure, in the same setting: for `C(=NC1CCCCC1)=NC1CCCCC1` the value was “inactive”; for `Oc1cccc2cccnc12`, “inactive”.
